PubChem BioAssay (EPA / NIEHS)
Results filed as inconclusive are left out. Calls of active or inactive are those of the source. Rule for the calls: active = hit-call score of the fitted dose curve at least 0.9, where 1 is the maximum; inconclusive = response in the unintended direction; inactive = score below 0.9.

How the values were obtained:
[1] = target: human SRC Proto-Oncogene, Non-receptor Tyrosine Kinase (SRC), SRC (gene 6714) (UniProt P12931); test: NVS_ENZ_hSRC: NovaScreen (NVS) Enzymatic Assay for human SRC Proto-Oncogene, Non-receptor Tyrosine Kinase (SRC) (AID 2283223)
Description: (§1) NVS_ENZ_hSRC is a biochemical, single-readout assay that uses extracted gene-proteins in a cell-free assay. Measurements were taken 1 hour after chemical dosing in a 384-well plate.NVS_ENZ_hSRC is one of one assay component(s) measured or calculated from the NVS_ENZ_hSRC assay. It is designed to make measurements of enzyme activity, a form of enzyme reporter, as detected with fluorescence intensity signals by Fluorescence and electrophoretic mobility shift technology.Data from the assay component NVS_ENZ_hSRC was analyzed into 1 assay endpoint. This assay endpoint, NVS_ENZ_hSRC, was analyzed in the positive analysis fitting direction relative to DMSO as the negative control and baseline of activity. Using a type of enzyme reporter, loss-of-signal activity can be used to understand changes in the enzymatic activity as they relate to the gene SRC. Furthermore, this assay endpoint can be referred to as a primary readout, because this assay has produced multiple assay endpoints where this one serves a enzymatic activity function. To generalize the intended target to other relatable targets, this assay endpoint is annotated to the kinase intended target family, where the subfamily is non-receptor tyrosine kinase. […]

[2] = target: human Tropomyosin Receptor Kinase A (TRKA), NTRK1 (gene 4914) (UniProt P04629); test: NVS_ENZ_hTrkA: NovaScreen (NVS) Enzymatic Assay for human Tropomyosin Receptor Kinase A (TRKA) (AID 2283224)
Description: as §1, with “NVS_ENZ_hTrkA” for “NVS_ENZ_hSRC”, “plate.NVS_ENZ_hTrkA” for “plate.NVS_ENZ_hSRC”, “NVS_ENZ_hTrkA,” for “NVS_ENZ_hSRC,”, “NTRK1.” for “SRC.”, “receptor” for “non-receptor”

human Tropomyosin Receptor Kinase A (TRKA), NTRK1 (gene 4914), sequence (P04629 whole entry, looked up): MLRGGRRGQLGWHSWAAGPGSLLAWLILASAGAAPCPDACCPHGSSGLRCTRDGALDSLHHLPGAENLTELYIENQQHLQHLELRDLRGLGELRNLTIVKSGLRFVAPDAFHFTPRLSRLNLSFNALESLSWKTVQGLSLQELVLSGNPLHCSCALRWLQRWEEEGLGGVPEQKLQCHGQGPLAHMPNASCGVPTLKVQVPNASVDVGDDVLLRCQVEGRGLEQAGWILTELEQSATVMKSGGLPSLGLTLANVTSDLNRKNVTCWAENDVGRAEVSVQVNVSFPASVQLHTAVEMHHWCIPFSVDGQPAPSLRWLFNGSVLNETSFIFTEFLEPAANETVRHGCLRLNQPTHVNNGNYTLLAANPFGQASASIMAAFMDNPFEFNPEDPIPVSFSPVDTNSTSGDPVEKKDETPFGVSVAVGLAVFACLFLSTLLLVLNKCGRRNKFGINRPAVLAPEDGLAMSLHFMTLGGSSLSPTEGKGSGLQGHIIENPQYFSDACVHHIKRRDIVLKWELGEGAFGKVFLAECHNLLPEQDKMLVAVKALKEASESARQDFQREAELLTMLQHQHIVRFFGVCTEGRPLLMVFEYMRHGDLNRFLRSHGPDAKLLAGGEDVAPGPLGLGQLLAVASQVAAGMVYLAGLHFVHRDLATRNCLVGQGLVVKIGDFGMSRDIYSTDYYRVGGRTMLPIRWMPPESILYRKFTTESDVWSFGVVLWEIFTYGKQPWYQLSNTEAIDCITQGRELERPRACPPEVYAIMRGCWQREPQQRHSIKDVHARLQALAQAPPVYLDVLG
human SRC Proto-Oncogene, Non-receptor Tyrosine Kinase (SRC), SRC (gene 6714), sequence (P12931 whole entry, looked up): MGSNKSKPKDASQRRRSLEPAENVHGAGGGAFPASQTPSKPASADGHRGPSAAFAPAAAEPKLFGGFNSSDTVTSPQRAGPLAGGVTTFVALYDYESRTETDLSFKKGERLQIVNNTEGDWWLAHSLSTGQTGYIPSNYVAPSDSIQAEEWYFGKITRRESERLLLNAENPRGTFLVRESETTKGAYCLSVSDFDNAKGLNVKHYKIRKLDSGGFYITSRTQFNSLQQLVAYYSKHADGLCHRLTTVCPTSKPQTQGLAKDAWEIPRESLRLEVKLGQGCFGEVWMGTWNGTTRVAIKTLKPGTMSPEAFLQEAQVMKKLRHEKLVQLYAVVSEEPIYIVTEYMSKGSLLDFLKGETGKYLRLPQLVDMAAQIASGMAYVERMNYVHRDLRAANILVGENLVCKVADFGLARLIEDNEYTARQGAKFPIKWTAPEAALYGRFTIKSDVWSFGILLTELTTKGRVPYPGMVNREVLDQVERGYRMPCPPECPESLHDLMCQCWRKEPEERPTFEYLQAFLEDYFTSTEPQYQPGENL

## COCCOc1cc2cc(C(=O)NC3CCN(C(C)C)CC3)n(CC(=O)Nc3ccc(Cl)cn3)c2cn1
[1]
  outcome: inactive

## Clc1nc(Cl)c(Cl)c(Cl)c1Cl
[1]
  outcome: inactive

## CC(=O)OCCC(C)C
[2]
  outcome: inactive

## O=C(O)c1cccc(Oc2ccccc2)c1
[2]
  outcome: inactive
